Data reported in PubChem BioAssay (NCI).
About 83,000 compounds went through this panel and 20% of them were active in at least one assay; those are over-represented in the sample as a whole.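 Cells were grown in 96-well plates and exposed to the test compound at a single concentration for 48 hours; results are reported as percent growth, with values below 10 considered active.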 Values without a mark were called inactive. Calls of active or inactive are those of the source.

Key:
Test in all cases: NCI-60 one-dose screen, 48 h (100 = growth as untreated, 0 = no growth, -100 = all killed)
Settings in all cases: 10 µM unless noted
SR leukemia = tested on: SR leukemia
RPMI-8226 leukemia = tested on: RPMI-8226 leukemia
OVCAR-8 ovarian = tested on: OVCAR-8 ovarian
OVCAR-5 ovarian = tested on: OVCAR-5 ovarian
OVCAR-4 ovarian = tested on: OVCAR-4 ovarian
SK-OV-3 ovarian = tested on: SK-OV-3 ovarian
IGROV1 ovarian = tested on: IGROV1 ovarian
OVCAR-3 ovarian = tested on: OVCAR-3 ovarian
HS 578T breast = tested on: HS 578T breast
NCI/ADR-RES ovarian = tested on: NCI/ADR-RES ovarian

Row | SMILES | growth (SR leukemia) | growth (RPMI-8226 leukemia) | growth (OVCAR-8 ovarian) | growth (OVCAR-5 ovarian) | growth (OVCAR-4 ovarian) | growth (SK-OV-3 ovarian) | growth (IGROV1 ovarian) | growth (OVCAR-3 ovarian) | growth (HS 578T breast) | growth (NCI/ADR-RES ovarian)
1 | c1ccc(CCNc2ncnc3[nH]ncc23)cc1 | 107% | 67% | 95% | 82.5% | 81.1% | 109% | 83.5% | 108% | 66.3% | 97.9%
2 | NC(=NCCCC1(c2ccccc2)CCCC1)Nc1ccc(Cl)cc1 | -39.7% (active) | -24.2% (active) | 60.4% | 59.8% | 41.3% | 89% | 38.9% | 60.8% | 65.4% | 67.1%
3 | CCCOc1cc2ccccc2cc1C(=O)Nc1nc(NC)c2c(ccc3nccc32)[nH]1 | -49.3% (active) | -46% (active) | -33.2% (active) | -61.4% (active) | -58.5% (active) | -86.9% (active) | -67.2% (active) | -76% (active) | -56.3% (active) | -17% (active)
4 | NC(=O)c1cc(I)ccc1NC(=O)/C=C/c1ccccc1Cl | -30.4% (active) | -11.5% (active) | 31.3% | 38.2% | 9.92% (active) | 4.87% (active) | 77.5% | -40.8% (active) | -17.6% (active) | 8.88% (active)
5 | CCn1c(Cc2ccccc2Nc2c(Cl)cccc2Cl)nnc1SCC(=O)NN1C(=O)/C(=C/c2cc(OC)c(O)c(OC)c2)SC1=S | 21.4% | 47% | 60% | 55.5% | 74% | 23.2% | 42.9% | 7.37% (active) | 5.34% (active) | 88.6%
6 | NNCCc1ccc(NC(=O)CCCc2ccc(/C=C/C(=O)NO)cc2)cc1 | 18.2% | 37.5% | 8.02% (active) | 71.4% | 29.9% | 64.1% | 62.9% | 55.3% | 21.2% | 44.3%
7 | COc1cc(C(=O)/C=C/c2cccnc2Nc2ccc(Cl)cc2)cc(OC)c1OC | 5.22% (active) | -30.2% (active) | -17.6% (active) | -78.3% (active) | -90.4% (active) | -5.2% (active) | -60.9% (active) | -97.1% (active) | 29.4% | 3.59% (active)
8 | Cn1cc(C(=O)c2nc(-c3c[nH]c4ccc(F)cc34)no2)c2cc(F)ccc21 | 48.1% | 98.8% | 95.9% | 95.5% | 97.5% | 83.6% | 66.8% | 97.4% | 91.3% | 84%
9 | COc1ccc(-n2nc(C)c3c(Nc4ccc(NC(=O)Nc5cc(C(F)(F)F)ccc5F)cc4)ncnc32)cc1 | 28.4% | 4.77% (active) | 26.4% | 25.1% | 57.8% | 29.5% | 39.2% | 25.2% | 28.4% | 24.1%
10 | O=C1/C(=C(/c2ccccc2)N2CCOCC2)Cc2ccccc21 | 26.6% | 16.5% | 20.4% | 34.4% | 31.7% | 93.6% | 14% | -60.7% (active) | 5.18% (active) | -33.1% (active)
11 | CN(C)c1ccc(N=Nc2ccccn2)c(O)c1 | 3.79% (active) | 16.2% | 16% | 68.6% | 28.3% | 19.5% | 14.9% | 33.2% | 60.9% | 12.4%
12 | CCOC(=O)n1cc(-c2nonc2-c2cn(C)c3ncccc23)c2cc(F)ccc21 | 84% | 58.3% | 84.5% | 87.7% | 55.3% | 85.8% | 56.3% | 77.6% | 79.4% | 74%
13 | Clc1ccc2c(NCCCCNc3nc(N4CCCCC4)nc4ccccc34)ccnc2c1 | -35.7% (active) | -45.9% (active) | 11.7% | 17.1% | 29.8% | 50.8% | 20.8% | -27.3% (active) | -19.9% (active) | 19.3%
14 | NS(=O)(=O)c1ccc(CN=C2NC(=O)S/C2=C\c2ccc(Br)cc2)cc1 | 119% | 99.8% | 106% | 94.1% | 112% | 94.3% | 96.9% | 106% | 97.6% | 105%
15 | CCN(CC)c1ccc2c(c1)Oc1nc(N)c(C#N)c(N)c1C2Sc1ccc(SC)cc1 (stereo not given) | -18.8% (active) | -37.3% (active) | -7.42% (active) | -27.1% (active) | -2.7% (active) | -4.96% (active) | -13.9% (active) | -30.4% (active) | 26% | 10.8%
16 | O=Nc1c(O)c(Cl)cc2ccccc12 | 71.7% | 40.1% | 68.6% | 115% | 78.9% | 81.4% | 59.1% | 67.3% | 89.4% | 72.2%
17 | Cc1ncc(C(=O)Nc2ccc(CN3CCN(C)CC3)c(C(F)(F)F)c2)cc1C#Cc1cnc2cccnn12 | -14.9% (active) | 2.24% (active) | 6.1% (active) | 13.8% | -17% (active) | 22.9% | 5.84% (active) | -0.593% (active) | -15.5% (active) | 8.62% (active)
18 | COc1ccc(/C=C/c2nc(-c3n[nH]c(=O)n3-c3ccccc3)c3ccccc3n2)cc1 | 92.6% | 89.6% | 98.9% | 96.1% | 91.4% | 94.8% | 99.1% | 101% | 100% | 100%
19 | CSc1ccc(-c2n[nH]nc2-c2cc3ccccc3s2)cc1 | 24.9% | 40.1% | 59.3% | 95.3% | 75.8% | 52.7% | 46.4% | 26.5% | 58.5% | 22.8%
20 | Cc1ccccc1COc1ccc(-c2onc(C)c2-c2ccc(Cl)cc2)cc1 | 34% | 81% | 75.8% | 87.6% | 82.7% | 59.5% | 52.5% | 20.7% | 59.4% | 39.2%
21 | OCCN1CCN(c2nc(Nc3ccc(-c4nc5ccccc5[nH]4)cc3)c3cn[nH]c3n2)CC1 | -61.1% (active) | -48.5% (active) | -91% (active) | -76.2% (active) | -74.6% (active) | -95.9% (active) | -78% (active) | -82.3% (active) | -47% (active) | -77.3% (active)
22 | CCCCn1cnc2c(Sc3c([N+](=O)[O-])ncn3C)nc(N)nc21 | 56.1% | 52.3% | 91.4% | 97.6% | 89.9% | 101% | 89.3% | 103% | 101% | 109%
23 | O=C(Oc1cccnc1)c1ccsc1Nc1ccnc(C(F)(F)F)c1 | 17.6% | 27.6% | 84% | 102% | 60.2% | 88.2% | 35.9% | 100% | 109% | 60.4%
24 | Cc1ccc(O)c(N2C(=NCc3ccco3)NS(=O)(=O)c3cnccc32)c1 | 71.3% | 65.7% | 64.5% | 92.4% | 107% | 117% | 94.2% | 96.9% | 113% | 95.2%
25 | COc1ccc(C2CC(c3ccc(Cl)cc3)=NN2/C=C2\SC(=S)N(NC(=O)Cc3ccccc3Nc3c(Cl)cccc3Cl)C2=O)cc1 (stereo not given) | 16.8% | 71.9% | 23.3% | 86.3% | 74.7% | 77.9% | 38.9% | 84.4% | 75.6% | 82%
26 | COc1cc2c(cc1-c1c(C)noc1C)ncc1nc(C3CCCCC3)n([C@H](C)COC(F)F)c12 | 17.9% | 18.9% | 42% | 75.1% | 44.8% | 12.5% | 37.8% | 37.3% | 18.9% | 38.2%
27 | c1ccc2[nH]c(-c3ccc(Nc4nc(N5CCCC5)nc5[nH]ncc45)cc3)nc2c1 | -31.1% (active) | -34.4% (active) | -55.1% (active) | 17.9% | 10.7% | 22.2% | 4.03% (active) | -53.1% (active) | -34% (active) | 1.12% (active)
